± gives the standard deviation.
tested on: MILI (PIWIL2) piRISC loaded with piRNA #1 (26 nt); assay: pre-steady-state target cleavage rate (min^-1); guide: piRNA #1 5'p-UGAGGUAGUAGGUUGUAUAGUAUCCA; MIWI and MILI are mouse PIWI proteins and EfPiwi is from a freshwater sponge; tags in brackets are library labels; higher = faster piRNA-guided slicing of the target; conditions: auxiliary factor: 500 nM mouse GTSF1
Method in brief: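 Using HEPES–potassium acetate buffer at 33 °C, 1 nM active affinity-purified piRISC with a single synthetic guide was mixed with 0.1 nM transcribed, DNA-blocked target RNA library for 0–8 or 0–960 min, with or without 500 nM GTSF1 partner protein. Uncleaved targets were sequenced and normalised to depth and to weakly complementary targets, and three trials were pooled with k3 capped at 0.0001 min^-1. A burst-and-steady-state fit gave the pre-steady-state cleavage rate.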

Row | Sequence | pre-steady-state target cleavage rate
1 | GGAGACCUAUGAUAUGUUGGUACUACCUCA [g2:g10:cont:t1A] | < 0.0001
2 | GGAGACCUAUGAUAUGUACCUACUUGCUCA | < 0.0001
3 | GGAGACCUAUCUAAACAAGCUACUACCUCA | 0.176 ± 0.019
4 | GGAGUGGAUACUAUUGUACCUACUACCUCA | 0.115 ± 0.0083
5 | GGAGACCUAUCUAUACAAGCUACUUCCUCA | 0.164 ± 0.015
6 | GGAGACGAUACUUUACAACCUUCUACCUCA | 0.00805 ± 0.0018
7 | GGAGACCUAUGAUAAGAACCUACUUCCUCA | < 0.0001
8 | GGAGAGGUUAGUAUACAACCUACUACCUCA | 0.0314 ± 0.0096
9 | GGAGACGAUAGUAUACAACCUACUAGCUCA | 0.0976 ± 0.021
10 | GGAGACCUAUGAUAUGUUGGUACUACGAGA | < 0.0001
11 | GGAGUGGAUUCUUUACAACCUACUACCUCA | 0.16 ± 0.0093
12 | GGAGACCUAUGUAAACAACGUACUACCUCA | 0.0029 ± 0.002
13 | GGAGACCUUACUAUACAACCUACCUACCUCA | 0.148 ± 0.015
14 | GGAGAGGAUACAAUACUACCUACUACCUCA | 0.154 ± 0.013
15 | GGAGACCUAUGAUUCAACCUACUACCUCA | 0.0177 ± 0.0042
16 | GGAGACCUAUGAUAACUUGCUACUACCUCA | < 0.0001

Reference: the supplement of paper PMC10338343
